# From PubChem
# Rows were chosen to be rich in hits. Some 3.3% of all compounds tested hit in one or more screens of this group.
# UBC13 inh: blocks human UBC13 polyubiquitin chain formation; P61088; TR-FRET; inhibition, % at 20 µM; hit rate 0.47% among 330,000; AID 485273; in the data active means inhibition above about 45%, passing the limit was not always enough
# Target sequence (P61088 whole entry, looked up): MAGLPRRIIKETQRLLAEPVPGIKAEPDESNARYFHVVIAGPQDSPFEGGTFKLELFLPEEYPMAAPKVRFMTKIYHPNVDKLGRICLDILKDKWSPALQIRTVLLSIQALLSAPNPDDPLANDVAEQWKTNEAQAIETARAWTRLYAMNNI
# GRIN3A LBD mod: modulators (binders) of human NR3A ligand-binding domain; NR3A LBD differential scanning fluorimetry, Tm shift; 0% = protein alone, 100% = glycine-bound protein; Tm shift relative to glycine control, % at 25 µM; hit rate 2.5% among 340,000; AID 1259313;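 active means melting temperature shift of at least 10% of the positive control shift, at one fixed dose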
# SUMO HTRF inh: SUMOylation inhibition; P63279; HTRF SUMOylation assay, SAE1/SAE2 + UBC9, in vitro; inhibition, % at 35 µM; hit rate 0.36% among 290,000; AID 2006; in the data active means inhibition above about 50%, passing the limit was not always enough
# Target sequence (P63279 whole entry, looked up): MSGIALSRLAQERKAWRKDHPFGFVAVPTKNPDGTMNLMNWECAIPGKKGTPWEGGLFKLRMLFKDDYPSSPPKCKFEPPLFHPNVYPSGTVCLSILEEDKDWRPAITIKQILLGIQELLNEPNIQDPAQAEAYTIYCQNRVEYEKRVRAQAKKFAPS
# sPLA2-III inh: Blocks human group III sPLA2 activity; Q9NZ20; QFRET BODIPY PC-A2 liposome hydrolysis, fluorescence; inhibition, % at 12.2 µM; hit rate 0.56% among 370,000;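 active means inhibition above mean plus 3 SD of compounds lying within the high and low control bounds, cut at about 19% in these data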;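 further: 0% = median of test compound wells and 100% = no enzyme DMSO wells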
# Casp3 UBC13 ctr: caspase-3 inhibition (UBC13 counter-screen); shares compounds with UBC13 inh; Recombinant caspase-3, Caspase-Glo 3/7 luminescence, 60 min; inhibition, % at 20 µM; hit rate 4% among 1,400;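 active means mean inhibition across replicates above about 26%, limit read from the data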;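 further: plate controls were DMSO with caspase-3 for no effect and DMSO wells lacking enzyme for full effect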
# Target sequence (P42574 whole entry, looked up): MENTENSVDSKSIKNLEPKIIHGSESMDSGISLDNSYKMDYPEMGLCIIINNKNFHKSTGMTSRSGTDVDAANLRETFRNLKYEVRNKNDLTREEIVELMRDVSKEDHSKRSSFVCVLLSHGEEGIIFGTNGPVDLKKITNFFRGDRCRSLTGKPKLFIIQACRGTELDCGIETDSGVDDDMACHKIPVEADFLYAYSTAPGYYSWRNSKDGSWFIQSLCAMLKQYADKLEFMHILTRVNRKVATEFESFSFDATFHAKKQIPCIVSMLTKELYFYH
# UBC13 confirm: human UBC13 polyubiquitin inhibition, confirmed. shares compounds with UBC13 inh. hit rate 68% among 1,400. UBC13 polyubiquitination, TR-FRET, biochemical. inhibition, % at 10 µM; in the data active means inhibition above about 45%
# The depositor's hits bear a star; . = no result shown; ! = not confirmed by another sample.
SMILES,UBC13 inh,GRIN3A LBD mod,SUMO HTRF inh,sPLA2-III inh,Casp3 UBC13 ctr,UBC13 confirm
Nc1nonc1N/N=C/c1c(O)ccc2ccccc12,38,25*,7,-14,.,.
COc1ccc2c(c1)OC[C@H]1[C@H]2N2C(=O)c3cc(Cl)ccc3NC(=O)[C@@]2(C)[C@H]1c1ccccc1,-6,-3,.,.,.,.
Cc1cc(NC(=O)CSc2nc(-c3ccc(Cl)cc3)cs2)no1,-2,-1,-7,5,.,.
CCC[C@@H](CN1CCC[C@H]1CN1C(N)=NC[C@H]1CC(C)C)N1C[C@@H](Cc2ccccc2)N(CCc2ccc(Cl)c(Cl)c2)C1=N,82*,-6,.,3,0,89*
CC(=O)O[C@H]1[C@H](OC(C)=O)C[C@]2(OC(C)=O)C[C@H]1OC2=O,.,.,.,6,.,.
CC(C)n1ncc2c(C(=O)Nc3ccc(S(N)(=O)=O)cc3)cc(C3CC3)nc21,75*,-5,.,-8,0,49*
N#Cc1nc(-c2cccc3ccccc23)oc1NCCN1CCCCC1,71*,-6,43,-14,-1,91*
CC(C)=CCc1c(-c2ccc(O)cc2O)oc2cc3c(c(O)c2c1=O)C=CC(C)(C)O3,50*,31*,.,.,0,2
Nc1c(C(=O)Nc2ccccc2)c2nc3ccccc3nc2n1CCCN1CCOCC1,64*,18*,-24,-13,4,54*
Cc1ccc(CN2CCCCC(NC(=O)c3cccc(C(F)(F)F)c3)C2=O)cc1 (stereo not given),.,.,.,-3,.,.
COC(=O)CN1CCN(C(=O)c2csc(N3CCOCC3)n2)CC1,.,.,.,1,.,.
CC(C)CN1C(=O)C[C@]2(C(=O)N(C)c3ccc(NC(=O)C(F)(F)F)cc32)C1c1ccccc1 (stereo not given in full),.,.,.,-5,.,.
COc1cccc([C@H]2NC(=O)C/C=C/[C@@H](C)[C@@H](c3cccc(OC)c3)NC(=O)C/C=C/[C@H]2C)c1,.,.,.,14,.,.
CCCCCc1cc(=O)oc2c(C(CCN3CCCCC3)c3ccc(OC)cc3)c(OC)cc(OC)c12 (stereo not given),84*,3,5,-15,-1,63*
CC(NC(=O)CN1CCOCC1)c1ccccc1 (stereo not given),10,-1,12,18,.,.
COc1ccc(C(=O)Nc2ccc(Nc3ccccc3)cc2)cc1Br,2,24*,.,-5,.,.
CC(=O)Nc1ccc(NC(=O)CSc2ncc(C(=O)Nc3ccc(Cl)cc3)c(=O)n2C)cc1,55*,9,.,.,97*,30
Cc1ccccc1N(C)C(=O)CN1CCN(c2nc(-c3ccccc3)cs2)CC1,.,.,.,-4,.,.
O=C(CSc1cccs1)Nc1ccc2ccccc2c1,9,5,29,-11,.,.
CCn1ncc(Br)c1C(=O)Nc1ccc(Cl)cn1,-3,4,2,0,.,.
O=C(O)[C@H]1CCCC[C@H]1C(=O)NCCc1ccccc1,67*,0,18,3,0,9
COc1ccc(S(=O)(=O)N2CCN(c3ccc4nnc(-c5ccccc5)n4n3)CC2)cc1,51*,-3,15,-1,-4,32
CCCCN(CC)CCNC(=O)c1cc2c(=O)n(C)c3ccccc3c2n1C,57*,-1,6,2,-1,53*
Cn1nc(N)c2c(-c3ccc(Cl)cc3)c(C#N)c(N)nc21,72*,-4,7,-1,1,73*
c1ccc(-c2cccc3[nH]cc(-c4ccccc4)c23)cc1,.,.,.,-44,.,.
SMILES,UBC13 inh,GRIN3A LBD mod,SUMO HTRF inh,sPLA2-III inh,Casp3 UBC13 ctr,UBC13 confirm
Cc1ccccc1C(=O)NCC(=O)NNC(=S)NC(=O)c1ccccc1C,87*,-2,-12,2,4,78*
Cc1ccc(/C=N/NC(=O)c2nnn(-c3nonc3N)c2CN(C)C)s1,-16,3,12,9,.,.
CCCCN(C(=O)c1ccco1)c1nnc(-c2cc(OC)c(OC)c(OC)c2)s1,50*,4,-2,-1,2,38
CCOC(=O)c1cccc(Nc2nc(-c3cccnc3)nc3ccccc23)c1,60*,2,27,-33,-4,70*
Cc1ccc(-n2nc3ccc(NC(=O)/C=C/c4ccco4)cc3n2)cc1,-9,24*,-2,-7,.,.
Cc1cccc(NS(=O)(=O)c2ccc3[nH]c(=O)[nH]c3c2)c1C,-6,0,8,-5,.,.
CCOc1cc(CCNC(=O)c2cc3ccsc3n2C)ccc1OC,.,.,.,1,.,.
O=C(CNC(=O)c1ccc(Br)o1)Nc1ccc(N2CCCCCC2)cc1,-5,-3,.,11,.,.
C=CCn1c(=O)c(C(=O)Nc2ccc(C)cn2)c(O)c2ccccc21,55*,-1,2,-1,3,30
Cc1nc(N)sc1C(=O)NN,49*,1,3,9,8,35
O=C(O)/C=C/c1cn(-c2ccccc2)nc1-c1ccc2c(c1)OCCO2,2,-3,28,-13,.,.
C=CCN1[C@H](C#N)[C@@H](c2ccc(C#Cc3ccccc3OC)cc2)[C@H]1CO,.,.,.,4,.,.
COCCN=c1scc(-c2ccco2)n1/N=C/c1ccc(O)c(O)c1O,46*,-6,81,13,-2,8
Cc1sc2nc(COC(=O)CNC(=O)c3ccc(F)cc3Cl)[nH]c(=O)c2c1C,.,.,.,0,.,.
COc1cc(NC(=O)c2ccccc2)c(C)cc1NC(=O)CSc1nnc(-c2ccco2)n1Cc1ccco1,.,.,.,-14,.,.
CC[C@@H](C)[C@@H]1CN([C@@H](CN2CCC[C@H]2CN2C(N)=NC[C@H]2CC(C)C)C(C)C)C(=N)N1CCCC1CCCC1,66*,0,.,-1,3,58*
COc1ccc(-c2csc(NC(C)c3nc4cc(Cl)c(N5CCCCC5)cc4n3CCCO)n2)cc1 (stereo not given),-11,-1,.,4,.,.
CC(=O)NC1CCCc2c1cnn2-c1ccc(C(C)(C)C)cc1 (stereo not given),2,1,-8,10,.,.
Cc1ccccc1C(=O)n1ccc2ccc(-c3ccc4ccn(Cc5ccccc5)c4c3)cc21,.,.,.,0,.,.
